{"source": "PubChem BioAssay (EPA / NIEHS)", "note": "“And” between values parts separate entries of the source, which are not always exact repeats. Identical values can stand only once. Results filed as inconclusive are left out. Some compounds were tested as several samples or in several runs, with calls that do not always agree. The source made the active and inactive calls. The calls were made as follows: active = hit-call score of the fitted dose curve at least 0.9, where 1 is the maximum; inconclusive = response in the unintended direction; inactive = score below 0.9."}
{"system": "not listed separately", "assay": "ATG_XTT_Cytotoxicity: Cytotoxicity Assessment in the Attagene TRANS-FACTORIAL HepG2 Assay (AID 2283584)", "summary_of_the_method": "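Viability endpoint from XTT after 24 h chemical exposure of reporter-transfected human HepG2 liver cells; signal loss fitted relative to DMSO negative control.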"}
{"smiles": "O=C1C(Cl)=C(Cl)C(=O)C(Cl)=C1Cl", "outcome": "inactive"}
{"smiles": "N#CCCCCC#N", "outcome": "inactive"}
{"smiles": "CC1CCC(=O)O1", "note": "(centres undefined)", "outcome": "inactive"}
{"smiles": "[N-]=[N+]=CC(=O)OC[C@H](N)C(=O)O", "outcome": "inactive"}
{"smiles": "CCC1CCC(=O)O1", "note": "(centres undefined)", "outcome": "inactive"}
{"smiles": "C=COCCCl", "outcome": "inactive"}
{"smiles": "C=CCN(CC=C)C(=O)C(Cl)Cl", "outcome": "inactive"}
{"smiles": "CC(Cc1ccc(C(C)(C)C)cc1)CN1C[C@@H](C)O[C@@H](C)C1", "note": "(some centres undefined)", "outcome": "inactive"}
{"smiles": "[Cl-].[Cl-].[Cl-].[Yb+3]", "outcome": "inactive"}
{"smiles": "CCC[N+](=O)[O-]", "outcome": "inactive"}
{"smiles": "CC(C)(O)C#N", "outcome": "inactive"}
{"smiles": "S=c1[nH]c2ccccc2[nH]1", "outcome": "inactive"}
{"smiles": "CCCCCc1cc(O)cc(O)c1", "outcome": "inactive"}
{"smiles": "Cc1ccc(OP(=O)(Oc2ccc(C)cc2)Oc2ccc(C)cc2)cc1", "note": "(tested in a mixture with another compound)", "outcome": "inactive"}
{"smiles": "CCC(C)c1cc(C(C)(C)C)cc(-n2nc3ccccc3n2)c1O", "note": "(centres undefined)", "outcome": "inactive"}
{"smiles": "CC1(C)C(=O)NC(=O)NC1=O", "outcome": "inactive"}
{"smiles": "O=C1Nc2ccc(Cl)cc2C(c2ccccc2)=NC1O", "note": "(centres undefined)", "outcome": "inactive"}
{"system": "not listed separately", "assay": "TOX21_p53_BLA_p2_viability: Viability Assessment in the Tox21 HCT-116 p53 Agonism Beta-lactamase Assay, Phase 2 (AID 2283591);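 also: compound exposure lasted 16 h at 37 °C; actives lower the ATP signal meaning cytotoxicity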", "summary_of_the_method": "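Cytotoxicity readout: CellTiter-Glo ATP luminescence, 30 min at room temperature, after the beta-lactamase read. Cells were HCT116 exposed 16 h at 37C to compounds pin-transferred at 217-fold dilution from DMSO stocks.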"}
{"smiles": "O=C1C(Cl)=C(Cl)C(=O)C(Cl)=C1Cl", "outcome": "inactive", "AC50": "58.9 µM (active)"}
{"smiles": "N#CCCCCC#N", "outcome": "inactive"}
{"smiles": "COc1cc(OC)c(OC)cc1C=O", "outcome": "inactive"}
{"smiles": "CC(C)(c1cc(Cl)c(O)c(Cl)c1)c1cc(Cl)c(O)c(Cl)c1", "AC50": "46.1 µM (active) and 33.1 µM (active)"}
{"smiles": "[N-]=[N+]=CC(=O)OC[C@H](N)C(=O)O", "outcome": "inactive"}
{"smiles": "COCC(=O)N(c1c(C)cccc1C)N1CCOC1=O", "outcome": "inactive"}
{"smiles": "CC(C)CCCCCCCOP(=O)(Oc1ccccc1)Oc1ccccc1", "outcome": "inactive"}
{"smiles": "C=CCN(CC=C)C(=O)C(Cl)Cl", "outcome": "inactive"}
{"smiles": "CC[N+](=O)[O-]", "outcome": "inactive"}
{"smiles": "CC(Cc1ccc(C(C)(C)C)cc1)CN1C[C@@H](C)O[C@@H](C)C1", "note": "(some centres undefined)", "outcome": "inactive"}
{"smiles": "[Cl-].[Cl-].[Cl-].[Yb+3]", "outcome": "inactive"}
{"smiles": "CCOC(=O)N(C)N=O", "outcome": "inactive"}
{"smiles": "CCC[N+](=O)[O-]", "outcome": "inactive"}
{"smiles": "CC(C)(O)C#N", "outcome": "inactive"}
{"smiles": "S=c1[nH]c2ccccc2[nH]1", "outcome": "inactive"}
{"smiles": "c1ccc(Nc2ccc3ccccc3c2)cc1", "AC50": "63.2 µM (active)", "outcome": "inactive"}
{"smiles": "Cc1ccc(OP(=O)(Oc2ccc(C)cc2)Oc2ccc(C)cc2)cc1", "note": "(tested in a mixture with another compound)", "outcome": "inactive"}
{"smiles": "O=S(=O)(c1ccccc1)c1ccccc1", "outcome": "inactive"}
{"smiles": "CC1(C)C(=O)NC(=O)NC1=O", "outcome": "inactive"}
{"smiles": "c1ccc(P(c2ccccc2)c2ccccc2)cc1", "outcome": "inactive"}
{"smiles": "CCOC(=O)COc1ccc(Cl)cc1Cl", "outcome": "inactive"}
{"smiles": "N#Cc1cccc(C#N)c1", "outcome": "inactive"}
{"smiles": "O=C1Nc2ccc(Cl)cc2C(c2ccccc2)=NC1O", "note": "(centres undefined)", "outcome": "inactive"}
{"smiles": "N#CC(c1ccccc1)c1ccccc1", "outcome": "inactive"}
{"target": "Cellular tumor antigen p53 (Homo sapiens) (UniProt P04637)", "sequence (P04637 whole entry, looked up)": "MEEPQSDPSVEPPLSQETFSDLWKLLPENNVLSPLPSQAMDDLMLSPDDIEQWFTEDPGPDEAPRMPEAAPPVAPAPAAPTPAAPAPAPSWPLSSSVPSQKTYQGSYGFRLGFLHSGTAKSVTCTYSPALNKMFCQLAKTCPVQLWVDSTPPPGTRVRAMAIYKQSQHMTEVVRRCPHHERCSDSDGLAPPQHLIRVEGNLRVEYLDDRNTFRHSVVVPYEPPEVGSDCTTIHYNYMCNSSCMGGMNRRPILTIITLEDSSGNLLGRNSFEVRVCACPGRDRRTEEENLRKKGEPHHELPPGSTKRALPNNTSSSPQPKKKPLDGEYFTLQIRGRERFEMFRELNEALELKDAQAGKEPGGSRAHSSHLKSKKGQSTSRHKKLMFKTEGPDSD", "assay": "TOX21_p53_BLA_p2_ratio: Tox21 HCT-116 p53 Agonism Beta-lactamase Assay, Ratio, Phase 2 (AID 2283592)", "summary_of_the_method": "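Read-out is the blue/green (460/530 nm, 405 nm excitation) ratio after 2 h CCF4-AM loading, fitted as gain versus DMSO. Compounds, pinned at 217-fold dilution from DMSO stocks, stayed 16 h on HCT-116 beta-lactamase reporter cells seeded 5 h earlier.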"}
{"smiles": "N#CCCCCC#N", "outcome": "inactive"}
{"smiles": "CC1CCC(=O)O1", "note": "(centres undefined)", "outcome": "inactive"}
{"smiles": "COc1cc(OC)c(OC)cc1C=O", "outcome": "inactive"}
{"smiles": "CC(C)(c1cc(Cl)c(O)c(Cl)c1)c1cc(Cl)c(O)c(Cl)c1", "AC50": "37 µM (active) and 16.5 µM (active)"}
{"smiles": "O=C(NCNC(=O)NC1C(=O)NC(=O)N1CO)NC1C(=O)NC(=O)N1CO", "note": "(centres undefined)", "outcome": "inactive"}
{"smiles": "[N-]=[N+]=CC(=O)OC[C@H](N)C(=O)O", "outcome": "inactive"}
{"smiles": "COCC(=O)N(c1c(C)cccc1C)N1CCOC1=O", "outcome": "inactive"}
{"smiles": "C=CCN(CC=C)C(=O)C(Cl)Cl", "outcome": "inactive"}
{"smiles": "CC[N+](=O)[O-]", "outcome": "inactive"}
{"smiles": "CC(Cc1ccc(C(C)(C)C)cc1)CN1C[C@@H](C)O[C@@H](C)C1", "note": "(some centres undefined)", "outcome": "inactive"}
{"smiles": "O=CNC(N1CCN(C(NC=O)C(Cl)(Cl)Cl)CC1)C(Cl)(Cl)Cl", "note": "(centres undefined)", "outcome": "inactive"}
{"smiles": "CCC[N+](=O)[O-]", "outcome": "inactive"}
{"smiles": "CC(C)(O)C#N", "outcome": "inactive"}
{"smiles": "CCCCCc1cc(O)cc(O)c1", "outcome": "inactive", "AC50": "83.7 µM (active)"}
{"smiles": "c1ccc(Nc2ccc3ccccc3c2)cc1", "outcome": "inactive", "AC50": "74.9 µM (active)"}
{"smiles": "CC=Cc1ccc2c(c1)OCO2", "outcome": "inactive"}
{"smiles": "Cc1ccc(OP(=O)(Oc2ccc(C)cc2)Oc2ccc(C)cc2)cc1", "note": "(tested in a mixture with another compound)", "outcome": "inactive"}
{"smiles": "O=S(=O)(c1ccccc1)c1ccccc1", "outcome": "inactive"}
{"smiles": "CC1(C)C(=O)NC(=O)NC1=O", "outcome": "inactive"}
{"smiles": "CCOC(=O)COc1ccc(Cl)cc1Cl", "outcome": "inactive"}
{"smiles": "N#Cc1cccc(C#N)c1", "outcome": "inactive"}
{"smiles": "O=C1Nc2ccc(Cl)cc2C(c2ccccc2)=NC1O", "note": "(centres undefined)", "outcome": "inactive"}
{"smiles": "N#CC(c1ccccc1)c1ccccc1", "outcome": "inactive"}
{"system": "not listed separately", "assay": "TOX21_p53_BLA_p3_viability: Viability Assessment in the Tox21 HCT-116 p53 Agonism Beta-lactamase Assay, Phase 3 (AID 2283593);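 also: cells exposed to compound for 16 h before reading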", "summary_of_the_method": "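Cellular ATP was quantified by CellTiter-Glo luminescence, read after 30 min at room temperature. Beforehand, HCT116 cells (4000/well) received compound 5 h post-seeding, 217-fold diluted from DMSO, then incubated 16 h at 37C.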"}
{"smiles": "O=C1C(Cl)=C(Cl)C(=O)C(Cl)=C1Cl", "AC50": "21.6 µM (active) and 44.2 µM (active)"}
{"smiles": "COc1cc(OC)c(OC)cc1C=O", "outcome": "inactive"}
{"smiles": "CC(C)(c1cc(Cl)c(O)c(Cl)c1)c1cc(Cl)c(O)c(Cl)c1", "AC50": "65.5 µM (active)", "outcome": "inactive"}
{"smiles": "[N-]=[N+]=CC(=O)OC[C@H](N)C(=O)O", "outcome": "inactive"}
{"smiles": "COCC(=O)N(c1c(C)cccc1C)N1CCOC1=O", "outcome": "inactive"}
{"smiles": "CC(C)CCCCCCCOP(=O)(Oc1ccccc1)Oc1ccccc1", "outcome": "inactive"}
{"smiles": "C=CCN(CC=C)C(=O)C(Cl)Cl", "outcome": "inactive"}
{"smiles": "CC[N+](=O)[O-]", "outcome": "inactive"}
{"smiles": "CC(Cc1ccc(C(C)(C)C)cc1)CN1C[C@@H](C)O[C@@H](C)C1", "note": "(some centres undefined)", "AC50": "46.1 µM (active)"}
{"smiles": "[Cl-].[Cl-].[Cl-].[Yb+3]", "outcome": "inactive"}
{"smiles": "CCOC(=O)N(C)N=O", "outcome": "inactive"}
{"smiles": "CCC[N+](=O)[O-]", "outcome": "inactive"}
{"smiles": "CC(C)(O)C#N", "outcome": "inactive"}
{"smiles": "S=c1[nH]c2ccccc2[nH]1", "outcome": "inactive"}
{"smiles": "c1ccc(Nc2ccc3ccccc3c2)cc1", "outcome": "inactive"}
{"smiles": "CSc1nc(N=[N+]=[N-])nc(NC(C)C)n1", "outcome": "inactive"}
{"smiles": "c1ccc(P(c2ccccc2)c2ccccc2)cc1", "outcome": "inactive"}
{"smiles": "N#Cc1cccc(C#N)c1", "outcome": "inactive"}
{"smiles": "O=C1Nc2ccc(Cl)cc2C(c2ccccc2)=NC1O", "note": "(centres undefined)", "outcome": "inactive"}
{"smiles": "N#CC(c1ccccc1)c1ccccc1", "outcome": "inactive"}
